# In ChEMBL document CHEMBL3433997, “St. Jude Leishmania screening dataset” (2016):
# Target: Glucose transporter (Leishmania mexicana) (UniProt O61059)
# Experiment: ST_JUDE_LEISH: Cytotoxicity at 2uM final concentration against transgenic Leishmania Mexicana promastigotes LmGT2 that are glucose transport deficient and complemented with the L. Mexicana glucose transporter 2. Activity is measured by DNA content using SYBR green in vitro
# Format: functional
row,SMILES,inhibition [%]
1,Cc1cccc2nc(-c3ccc(-c4ccc(NC(=O)C(C)CN(C)C)cc4)cc3)[nH]c12 (stereo not given),5.39
2,O=C(N[C@H]1CCN(Cc2ccc(OCCCN3CCCCC3)cc2)C1)c1cc(Cl)cc(Cl)c1,2.29
3,O=[N+]([O-])c1ccc(C(O)CNCCc2ccccc2)cc1OCc1ccccc1 (stereo not given),15
4,COc1ccc(-c2cc3nc4c(c(NCCCn5ccnc5)n3n2)CCCC4)cc1,2.25
5,O=C(Nc1ccc(Cl)cn1)c1sc2ccccc2c1O,0.99
6,CC(C)C(C(=O)n1ncc2c3c(N)nc(N)nc3ccc21)C(C)C,78.4
7,O=C1CCCN1CCCNCc1ccc(-c2ccc(-c3nc4cc(C(F)(F)F)ccc4[nH]3)s2)cc1,3.27
8,O=C(Nc1ccc(OC2CCN(Cc3ccsc3)C2)c(Cl)c1)c1ccc(F)cc1 (stereo not given),0.32
9,C=CCNS(=O)(=O)c1ccc(NC(=O)C(C)Oc2ccc([N+](=O)[O-])cc2)cc1 (stereo not given),-0.8
10,Cc1cc(OCCCN2CCC(NS(=O)(=O)c3ccc(Cl)c(Cl)c3)CC2)c2ccccc2n1,4.76
11,Cc1cccc(C)c1CNc1ccnc2cc(Br)ccc12,5.92
12,COc1ccc2nccc([C@@H](O)CN3CCC(NCc4cc5c(cc4F)SCC(=O)N5)CC3)c2n1,8.6
13,Cc1cccc(Nc2nc(C)cc(N3CCCN(CC4CCCCC4)CC3)n2)c1,-0.15
14,CCCCc1ccccc1NS(=O)(=O)c1ccc(OC)c(N2CCNCC2)c1,-2.27
15,CN(C)CC(=O)N(Cc1ccc(Cl)c(Cl)c1)Cc1csc(-c2ccc(CNCc3ccccc3)cc2)n1,0.35
16,O=C(Cc1ccccc1)NC1CCN(c2ccnc3cc(Cl)ccc23)C1 (stereo not given),3.56
17,CCCCC(CCCC)CN1C(=O)C(c2ccccc2)(c2ccccc2)N=C1N,0.77
18,CC(CCCCCC(=O)Nc1ccc(CC(C)NCCc2cccc(Cl)c2)cc1)NCCc1cccc(Cl)c1 (stereo not given),9.83
19,Nc1c(Cl)cc(C(O)CNCCCCCOCCc2ccccc2)cc1C(F)(F)F (stereo not given),-2.01
20,CC(C)CNCc1ccc(-c2cccc(CN(CCCN3CCN(C)CC3)C(=O)/C=C/c3ccccc3)c2)cc1,5.27

row,SMILES,inhibition [%]
1,COc1ccc2nccc(N3CCN(CCNCc4ccc5c(n4)NC(=O)CO5)CC3)c2c1,8.99
2,Cc1cccc2nc(-c3ccc(-c4cccc(CN5CCN(c6ccc(C#N)cn6)CC5)c4)s3)[nH]c12,1.21
3,O=C(/C=C/c1ccc(Cl)cc1)NCCCCCN1CCC(C(=O)Nc2ccc(Cl)c(Cl)c2)CC1,-0.64
4,CC1=C(C(=O)Nc2cc3cn[nH]c3cc2F)C(c2cccc(O)c2F)CC(=O)N1 (stereo not given),0.72
5,Cc1ccc2[nH]c3ccccc3c(=O)c2c1,1.77
6,COc1ccc2ncc(F)c(CCN3CCC(CNC(=O)C(=O)c4c[nH]c5ccccc45)CC3)c2n1,1.37
7,CCCCN(Cc1cnccc1-c1ccc(Br)cc1)c1ccc(C(O)(C(F)(F)F)C(F)(F)F)cc1,0
8,CC(C)(NCc1ncc[nH]1)c1nc(-c2ccc(Cl)c(O)c2)c(-c2ccncc2)[nH]1,3.01
9,O=[N+]([O-])c1ccc2c(c1)c1ccccc1n2Cc1ccccc1O,-2.69
10,COc1ccc(COc2c(OC)cc(Cc3cnc(N)nc3N)cc2OC)cc1,6.57
11,COc1ccc(-c2cccc(NC(=O)c3cccc(C#N)c3)c2)cc1CN1CCCC1,5.27
12,COc1cc(C)ccc1N1CCN(CCCCNC(=O)c2ccc(NC(=O)c3ccc(Cl)cc3)cc2)CC1,6.92
13,CC(CCON1C(N)=NC(N)=NC1(C)C)c1ccc(Cl)cc1 (stereo not given),21
14,O=C(Nc1ccc(F)cc1)NC1CCN(c2ccnc3ccccc23)C1 (stereo not given),3.79
15,COc1ccc(-c2nc(NC(=O)Cc3coc4cc(OC)ccc34)sc2C)cc1,-0.72
16,N#Cc1cc(C(=O)Nc2ccccc2)c(N)nc1SCC(=O)Nc1ccc(Br)cc1,4.96
17,N#Cc1ccc(N2CCN(Cc3cccc(-c4cccc(-c5nc6cc(C(F)(F)F)ccc6[nH]5)c4)c3)CC2)nc1,-2.37
18,COc1cc2ccccc2c(OC)c1CNCCCCCCNCc1c(OC)cc2ccccc2c1OC,12.4
19,O=C(CCCCCNC(=O)c1ccc(O)c(-c2ccc(Cl)c(Cl)c2)c1)NCCN1CCCC1,1.56
20,CCNc1cc(C(=O)N[C@@H](Cc2ccco2)[C@H](O)CNC2CCCCC2)cc(N2CCCCS2(=O)=O)c1,2.15
